Measured values taken from PubChem BioAssay (EPA / NIEHS).
The source made the active and inactive calls. Rule for the calls: active = hit-call score of the fitted dose curve at least 0.9, where 1 is the maximum; inactive = score below 0.9.

These compounds were tested on Bcl-2 (BID) gene, BID (gene 637) (assay: LTEA_HepaRG_BID: Life Technologies and Expression Analysis (LTEA) Assay for Bcl-2 (BID) gene using HepaRG (AID 2283476)). Conditions: mRNA level, 48 h; actives raise or lower the signal.
Experimental: LTEA_HepaRG is a cell based, multiplexed-readout assay that uses HepaRG, a human liver cell line, with measurements taken at 48 hours after chemical dosing on a 96-well plate.LTEA_HepaRG_BID is one of 102 assay component(s) measured in the LTEA HepaRG cell culture assay. It is a marker of Cell proliferation, survival, death.Data from the assay component LTEA_HepaRG_BID was analyzed into 1 endpoint. This assay endpoint, LTEA_HepaRG_BID, was analyzed with bidirectional fitting relative to DMSO as the negative control and baseline of activity. Using a type of inducible reporter, measures of mRNA induction for gain or loss-of-signal activity can be used to understand regulation of transcription factor activity. To generalize the intended target to other relatable targets, this assay endpoint is annotated to the cell cycle intended target family, where the subfamily is Cell proliferation, survival, death.
A total of 1060 chemcials from the ToxCast library were tested in eight-point concentration-response experiments. Cell culture and cytotoxicity assays were conducted at Thermo Fisher Scientific's Custom Services facility (Madison, WI). A single lot of human HepaRG cells (Thermo Fisher Scientific, Frederick, MD) was used for the cell culture experiments. 96-well format collagen type I coated plates of human HepaRG cells were prepared using established methods. Briefly, cryopreserved HepaRG cells were thawed, plated at a density of approximately 100,000 cells/well in HepaRG Thaw, Plate, and General Purpose media (HPRG770, Thermo Fisher Scientific), and incubated for 48 hours. 0.5% DMSO was selected as vehicle control to balance the requisite need of DMSO in HepaRG cultures to maintain differentiation (for example, baseline metabolism, proportions of hepatocytes vs. cholangiocytes), while enabling further hepatic receptor pathway activation (for example, PXR and CAR) in response to chemical exposure. 48 hours after plating, the culture medium was replaced with HepaRG Serum-Free Incudtion Media. Cells were exposed to each test chemical in duplicate and maintained in CO2 incubators for another 48 hours. Chemical plates were thawed to room temperature and 200x concentrations of treatment groups were prepared. 8-point conentration-reponse curves were made with the highest exposure at 100 uM, followed by half-log dilutions, all in 0.5% DMSO. Each test plate contained variouse controls, induction positive controls (1mM phenobarbital), cytotoxicity positive controls ([…] aflatoxin B1), vehicle controls (0.5% DMSO), and total lysis controls (0.5% DMSO). Cell morphology images were taken using an Essen IncuCyte FLR automated microscope, with six 96-well plates imaged in about 24 minutes. Images were captured and exported and JPEG files. Spent culture media was transfered to black-well plates for the LDH assay, and remaining media was sorted at -80 C for later use. Cells were treated with RLT buffer and frozen until shipped for gene expression analysis. Total RNA was isolated from the cell suspension in 75 uL of Buffer RLT (Qiagen, Germantown, MD 20874) by Quintiles/Expression Analysis (Durham, NC) using a custom isolation procedure. Total RNA from each plate well was transferred to a preamplification plate. Fluidigm's 96.96 Dynamic ArrayTM (Fluidigm, Amsterdam, the Netherlands) technology was used for gene expression analyses by quantitative reverse transcription polymerase chain reaction (qRT-PCR, performed by Quintiles/Expression Analysis, Durham, NC)89. Standard TaqManTM Assays (Applied Biosystems/ThermoFisher Scientific, Foster City, CA) were used to assess the expression of 93 genes selected based on their selectivity and sensitivity to important hepatic receptors known to be modulated by environmental chemicals; importance in human hepatocyte functionality; and hepatotoxicity. […]

Structure (SMILES)	outcome
O=C(O)C1(c2ccc3c(c2)OC[C@H](Cc2ccc(-c4ccccc4)cc2)[C@H]3O)CCCC1	inactive
COc1ccccc1N	inactive
Oc1c(Cl)cc(Cl)cc1Cl	inactive
Clc1cccc(Cl)c1Cl	inactive
O=C(N[C@H]1CN2CCC1CC2)c1ccc2c(c1)OCCO2	inactive
Cc1cc(C)cc(C)c1	inactive
Clc1cccc(Cl)c1	inactive
N#Cc1cccnc1	inactive
OCCN(CCO)CCO	inactive
Oc1cc(Cl)c(Cl)cc1Cl	inactive
CC(C)O.CC(C)O.OCCN(CCO)CCO.OCCN(CCO)CCO.[Ti]	inactive
CCCCCCCCCCCCc1cccc(S(=O)(=O)O)c1	inactive
CC(C)(C)c1ccccc1O	inactive
CN(C)C(=S)S	inactive
